{"source": "ChEMBL document CHEMBL3988442", "about": "“University of Dundee, Small-Polar-MMV Screening Library” (2021)", "data": [{"tested_on": "Trypanosoma cruzi", "assay": "Trypanosoma cruzi phosphomannomutase and mannose-1-phosphate guanylyltransferase assay", "format": "functional", "design": "scale not given: direction of the effect not stated beside the values", "settings": "10 µM", "units": {"Percent Effect": "%"}, "values": [{"molecule": "Cc1cccc(N2CC[C@@H]3CN(C(=O)c4ccco4)CCO[C@@H]3C2)n1", "Percent Effect": -3.15}, {"molecule": "CCC1=N[C@@]2(CC[C@@H]3CN(CC(=O)N(C)C)C[C@@H]32)C(=O)N1CC1CC1", "Percent Effect": -6.88}, {"molecule": "CCCC(NC(=O)c1ccc(OC)cc1F)c1nnn[nH]1", "note": "(stereo not given)", "Percent Effect": 5.16}, {"molecule": "Cc1noc(C(C)N2CCN(CC(=O)N3CCOCC3)CC2)n1", "note": "(stereo not given)", "Percent Effect": 5.55}, {"molecule": "c1ccc(CN2CCCC2Cn2cncn2)nc1", "note": "(stereo not given)", "Percent Effect": 3.87}, {"molecule": "O=C(c1ccno1)N1CC[C@@H]2O[C@@H](COCCN3CCCC3)CC[C@@H]21", "Percent Effect": 1.66}, {"molecule": "CCOc1ccnc(N2CCN(C(=O)c3cccnc3O)CC2)n1", "Percent Effect": 0.283}, {"molecule": "CC(C)(C(=O)NCC(N)=O)c1ccccc1F", "Percent Effect": -3.98}, {"molecule": "CCOc1ncccc1C(=O)N(C)Cc1ncc(C)c(OC)c1C", "Percent Effect": -3.23}, {"molecule": "Cc1cccc(C(=O)N2C[C@@H]3CCN(c4cccnc4)C[C@@H]3C2)c1", "Percent Effect": -1.38}, {"molecule": "CC(OCC(F)(F)F)C(=O)Nc1ccc(-n2cncn2)nc1", "note": "(stereo not given)", "Percent Effect": -1.27}, {"molecule": "Cc1noc(C)c1-c1cncc(C2CCCN2Cc2ccncc2)n1", "note": "(stereo not given)", "Percent Effect": 0.79}, {"molecule": "C=C(C)CN(Cc1cccc(O)c1)C1CCC(O)CC1", "note": "(stereo not given)", "Percent Effect": -2.64}, {"molecule": "COc1ccccc1CC(=O)N1CCC(NCc2c[nH]nc2C)CC1", "Percent Effect": -1.02}, {"molecule": "CC(C)Cc1noc(CN2CCN(CCO)CC2)n1", "Percent Effect": -2.07}, {"molecule": "COc1cccc(CN(C)C(=O)CN2CC(n3nc(C)cc3C)C2)c1", "Percent Effect": 1.27}, {"molecule": "CCc1noc(C)c1C(=O)N1CCCC1Cn1nc(C)cc1C", "note": "(stereo not given)", "Percent Effect": 2.71}, {"molecule": "COc1ccc(CN(C)C(=O)CCc2c(C)nc(C)[nH]c2=O)cc1OC", "Percent Effect": 5.15}, {"molecule": "Cc1cc(N2CCCN(C(=O)Cc3ccc(O)c(Cl)c3)CC2)ccn1", "Percent Effect": 2.18}, {"molecule": "Cc1ccc2nc(C3CCN(CCO)CC3)nn2c1", "Percent Effect": -2.51}, {"molecule": "Cc1ccsc1C(=O)N1CC(C(=O)N2CCOCC2)C2(CCOCC2)C1", "note": "(stereo not given)", "Percent Effect": -8.38}, {"molecule": "Cc1ccccc1C(=O)NCc1ccc(N2CCNC(=O)C2)cc1", "Percent Effect": 1.16}, {"molecule": "CC1CCN(S(=O)(=O)NCCCn2cncn2)CC1", "Percent Effect": 1.33}, {"molecule": "CCN(Cc1ccc2c(c1)OCO2)C(=O)NC(C)Cn1cccn1", "note": "(stereo not given)", "Percent Effect": -5.43}, {"molecule": "CCN(CC)C(=O)CCc1c(C)nc2cc(O)nn2c1C", "Percent Effect": -3.99}, {"molecule": "CC(C)NC(=O)[C@@H]1C[C@H](N)CN1C(=O)c1cc2ccccc2[nH]c1=O", "Percent Effect": 4.76}, {"molecule": "CCc1ccc(NC(=O)N2C[C@H]3C[C@H](C(=O)NC)[C@@H](C2)O3)cc1", "Percent Effect": -0.0986}, {"molecule": "CCN1CC2(CCNCC2)COc2ccccc2S1(=O)=O", "Percent Effect": -4.91}, {"molecule": "CN1CCc2cc(C(CNS(=O)(=O)c3cccs3)N3CCCC3)ccc21", "note": "(stereo not given)", "Percent Effect": -5.42}, {"molecule": "CC(NC(=O)N(C)Cc1ccc(Cl)s1)c1ccccn1", "note": "(stereo not given)", "Percent Effect": 0.308}, {"molecule": "O=c1oc(-c2cccs2)nn1CC(O)c1ccccc1", "note": "(stereo not given)", "Percent Effect": 0.292}, {"molecule": "Cc1cc(NC(=O)NCc2ccccc2OC(F)F)n(C)n1", "Percent Effect": -7.69}, {"molecule": "O=C(Cn1ccc2ccccc21)NCc1ccc(C(=O)O)cc1", "Percent Effect": -1.85}, {"molecule": "CCCNC(=O)Cn1nc(C(C)C)c2cnn(C(C)(C)C)c2c1=O", "Percent Effect": -0.392}, {"molecule": "Cc1ccc(CNCc2nnc3n2CCCC3C(F)(F)F)s1", "note": "(stereo not given)", "Percent Effect": 5.36}, {"molecule": "CCn1c(Cn2cncn2)nnc1C1CCN(Cc2ccncc2)CC1", "Percent Effect": -0.489}, {"molecule": "CC(=O)c1cc(CC(=O)NCc2ccc(CN(C)C)cc2)cs1", "Percent Effect": 6.37}, {"molecule": "CN(Cc1ccsc1)C(=O)CN1CCCC1Cn1cccn1", "note": "(stereo not given)", "Percent Effect": 5}, {"molecule": "c1cnnc(N2CCCC2CNCc2nc3ccccc3o2)c1", "note": "(stereo not given)", "Percent Effect": 0}, {"molecule": "CCN1C[C@@H]2[C@@H](OC)CCN(S(=O)(=O)c3ccccc3)[C@@H]2C1", "Percent Effect": -7.48}]}]}
